Measured values taken from PubChem BioAssay (Tox21).
Records with an inconclusive call do not appear. Activity calls are given as the source filed them. Unless noted, calls follow the shape of the dose curve; as a rule, active = well fitted curve in the direction sought with a large enough effect in the repeat runs; inconclusive = weak or mixed curves; inactive = no such curve, though single readings can be large; an effect the other way counts as inactive or inconclusive.

Columns and labels:
[1] = qHTS assay for small molecule agonists of the p53 signaling pathway (AID 651631; calls by dose curve; also: nearly all actives have a fitted effect of over 15% in size; also: potency is read from the fitted curve at half-maximal effect)
In short: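 Fluorescence intensity from cleaved LiveBLAzer B/G substrate (2 h, room temperature) served as the signal. Beforehand, HCT-116 reporter cells bearing p53 response elements were treated 16 h at 37 °C with DMSO-dissolved compounds.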

[2] = qHTS assay for small molecules that induce genotoxicity in human embryonic kidney cells expressing luciferase-tagged ATAD5 (AID 651632); also: nearly all actives have a fitted effect of over 15% in size
In short: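 HEK293T cells carrying a luciferase reporter tagged to ATAD5 were exposed to compound or DMSO vehicle for 16 hr at 37C, 5% CO2. Amplite was added, and after 30 min at room temperature luciferase activity was read as a marker of ATAD5 induction.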

[3] = qHTS assay for small molecules that induce genotoxicity in human embryonic kidney cells expressing luciferase-tagged ATAD5 - cell viability (AID 651634; calls by dose curve; also: nearly all actives have a fitted effect of over 25% in size)
In short: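 HEK293T cells expressing luciferase-tagged ATAD5 were exposed to compound or DMSO for 15.5 hr at 37C, 5% CO2. Viability was then read as live-cell protease activity by CellTiter-Fluor fluorescence after 30 min at 37C.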

[4] = qHTS assay for small molecule disruptors of the mitochondrial membrane potential - cell viability (AID 720634; calls by dose curve;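 also: human HepG2 liver cancer cells; nearly all actives have a fitted effect of over 20% in size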)
In short: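 HepG2 cells seeded overnight at 37 C, then exposed to compound or DMSO for 1 hr at 37 C, 5% CO2. m-MPI dye added, then CellTiter-Glo for 30 min at room temperature; viability read as ATP luminescence.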

[5] = qHTS assay for small molecule disruptors of the mitochondrial membrane potential (AID 720635); also: potency is read from the fitted curve at half-maximal effect
In short: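 HepG2 cells exposed to compound 1 hr at 37C, then Mito-MPS dye 30 min. Ratio read of aggregate (540/590 nm) versus monomer (490/535 nm) fluorescence.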

[6] = qHTS assay to test for compound auto fluorescence at 590 nm (red) in HepG2 cells (AID 720674)
In short: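 Fluorescence at 590 nm emission following 540 nm excitation was recorded from HepG2 wells one hour after compound transfer, with DMSO-only wells as vehicle and Rose Bengal sodium equivalency as the scale.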

[7] = qHTS assay to test for compound auto fluorescence at 535 nm (green) in HepG2 cells (AID 720675)
[8] = qHTS assay to test for compound auto fluorescence at 460 nm (blue) in HEK293 cells (AID 720678); also: potency is read from the fitted curve at half-maximal effect
In short: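 After cell attachment (4-5 hr, 37C), compounds were pinned onto HEK293 monolayers in 10% dialyzed FBS medium. The blue channel (405/460 nm) was read following overnight culture. Equivalency was calculated against triamterene.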

[9] = qHTS assay to test for compound auto fluorescence at 590 nm (red) in HEK293 cells (AID 720679)
In short: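 Plates of HEK293 cells (10% dialyzed FBS) are treated with 23 nL compound or DMSO vehicle after a 4-5 hr attachment period, incubated overnight at 37C, and read for red fluorescence at 540/590nm.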

[10] = qHTS assay to test for compound auto fluorescence at 535 nm (green) in HEK293 cells (AID 720680)
[11] = qHTS assay to test for compound auto fluorescence at 460 nm (blue) in HEK293 cell free culture (AID 720681); also: potency is read from the fitted curve at half-maximal effect
In short: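 Compounds were added to cell-free DMEM with 10% FBS and fluorescence read directly. The blue channel used 405 nm excitation and 460 nm emission, with triamterene as the reference fluorophore.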

[12] = qHTS assay to test for compound auto fluorescence at 535 nm (green) in HEK293 cell free culture (AID 720682)
In short: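 Intrinsic compound fluorescence is measured in culture medium containing 10% FBS, with excitation at 485 nm and detection at 535 nm, referenced to fluorescein.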

[13] = qHTS assay to test for compound auto fluorescence at 590 nm (red) in HEK293 cell free culture (AID 720683)
In short: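 Cell-free wells of DMEM with 10% FBS received compound, and intrinsic fluorescence was read at excitation/emission 540/590 nm. Values expressed as equivalence to Rose Bengal sodium.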

[14] = qHTS assay to test for compound auto fluorescence at 590 nm (red) in HepG2 cell free culture (AID 720684)
In short: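 Compounds are added to culture medium (MEM, 10% FBS) lacking cells, then fluorescence is read at excitation 540 nm, emission 590 nm, with Rose Bengal sodium as the equivalency standard.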

[15] = qHTS assay to test for compound auto fluorescence at 460 nm (blue) in HepG2 cell free culture (AID 720685); also: potency is read from the fitted curve at half-maximal effect
In short: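 Compound (23 nL) or DMSO pinned into cell-free MEM with 10% FBS; blue fluorescence read at 405/460 nm excitation/emission, expressed as auto-fluorescence equivalency to triamterene.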

[16] = qHTS assay to test for compound auto fluorescence at 535 nm (green) in HepG2 cell free culture (AID 720686)
[17] = qHTS assay to test for compound auto fluorescence at 460 nm (blue) in HepG2 cells (AID 720687)
In short: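 HepG2 cells in MEM with 10% FBS, attached overnight at 37 C, were exposed to compound or DMSO for 1 hr at 37 C, 5% CO2. Blue fluorescence was read at 405/460 nm, with triamterene as reference fluorophore.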

[18] = biological target: Glucocorticoid receptor (Homo sapiens) (UniProt P04150); test: qHTS assay to identify small molecule agonists of the glucocorticoid receptor (GR) signaling pathway (AID 720691; active = well fitted activation curve with a large enough effect in the signal ratio in the repeat runs, not every such curve was filed as active; the % refers to the signal ratio); conditions: GR-bla HeLa, beta-lactamase reporter ratio, 18 h; activation: at 62.4 µM (top of the series)
In short: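 GR-bla HeLa cells (beta-lactamase reporter under glucocorticoid response element) were plated 4 h at 37 C/5% CO2, given compounds in DMSO, and incubated 18 h at 37 C. LiveBLAzer B/G FRET substrate was added for 2 h at room temperature, then fluorescence intensity read.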

[19] = biological target: Glucocorticoid receptor (Homo sapiens) (UniProt P04150); test: qHTS assay to identify small molecule antagonists of the glucocorticoid receptor (GR) signaling pathway (AID 720692; active = well fitted inhibition curve with a large enough effect in the signal ratio in the repeat runs, not every such curve was filed as active; the % refers to the signal ratio; also: potency is read from the fitted curve at half-maximal effect)
In short: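 GR-bla HeLa cells (beta-lactamase reporter under glucocorticoid response element) were pre-plated 4 h at 37 C, treated with compounds plus 5 nM dexamethasone (final) for 18 h, then read by LiveBLAzer B/G FRET fluorescence after 2 h.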

[20] = qHTS assay for small molecule agonists of the p53 signaling pathway - cell viability (AID 651633; calls by dose curve;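 also: p53RE-bla HCT reporter cells with a stable beta-lactamase p53 reporter; nearly all actives have a fitted effect of over 30% in size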)
In short: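 p53RE-bla cells were treated with compound for 16 hours at 37 C. Cytotoxicity was then measured as CellTiter-Glo luminescence after 30 min at room temperature.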
% is scaled to controls: 0 for no effect and ±100 for the full control effect; tags tell the direction and shape of the fitted curve or compound fluorescence and quenching.

Glucocorticoid receptor (Homo sapiens), sequence (P04150 whole entry, looked up): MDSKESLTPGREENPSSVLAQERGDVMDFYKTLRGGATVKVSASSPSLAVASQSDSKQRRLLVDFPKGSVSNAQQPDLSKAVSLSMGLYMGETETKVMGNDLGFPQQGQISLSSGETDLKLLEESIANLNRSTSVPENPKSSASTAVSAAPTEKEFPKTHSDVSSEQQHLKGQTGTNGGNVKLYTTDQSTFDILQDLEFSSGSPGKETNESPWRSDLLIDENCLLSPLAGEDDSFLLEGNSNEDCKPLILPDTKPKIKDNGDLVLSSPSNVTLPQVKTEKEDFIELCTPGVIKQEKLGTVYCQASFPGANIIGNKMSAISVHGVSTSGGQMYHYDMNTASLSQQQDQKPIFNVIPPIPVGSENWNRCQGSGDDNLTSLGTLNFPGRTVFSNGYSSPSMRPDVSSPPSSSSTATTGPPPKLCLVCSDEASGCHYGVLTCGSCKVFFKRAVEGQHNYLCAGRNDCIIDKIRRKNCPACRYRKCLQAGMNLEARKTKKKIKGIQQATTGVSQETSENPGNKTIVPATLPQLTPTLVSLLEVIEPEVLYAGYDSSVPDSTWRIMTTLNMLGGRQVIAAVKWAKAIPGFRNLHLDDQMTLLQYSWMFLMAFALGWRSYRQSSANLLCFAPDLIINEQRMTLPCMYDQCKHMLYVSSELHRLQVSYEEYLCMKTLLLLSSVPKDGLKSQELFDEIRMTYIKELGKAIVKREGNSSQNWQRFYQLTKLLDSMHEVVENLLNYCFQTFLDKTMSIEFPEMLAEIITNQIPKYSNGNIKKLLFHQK

CC(=O)SC[C@@H](Cc1ccccc1)C(=O)NCC(=O)OCc1ccccc1
inactive: Potency [1] | Potency [2] | Potency [3] | Potency [4] | Potency [5] | fluorescence, relative to Rose Bengal [6] 0.374% [at 18.6 µM] | fluorescence, % of fluorescein control [7] 0.0221% [at 18.6 µM] | fluorescence, % of triamterene [8] -0.317% [at 18.6 µM] | fluorescence, % of fluorescent control [9] -1.15% [at 18.6 µM] | fluorescence, % of fluorescein [10] -0.0812% [at 18.6 µM] | fluorescence, % of fluorescent control [11] 0.0019% [at 18.6 µM] | activity change [12] -0.0233% [at 18.6 µM] | fluorescence, % of fluorescent control [13] 0.587% [at 18.6 µM] | fluorescence, % of Rose Bengal [14] -0.444% [at 18.6 µM] | fluorescence, % of fluorescent control [15] -0.074% [at 18.6 µM] | fluorescence, % of fluorescein control [16] -0.0189% [at 18.6 µM] | fluorescence, % of fluorescent control [17] 0.351% [at 18.6 µM] | Potency [18] | Potency [19]

Cc1cc2c(cc1C(F)(F)F)N(C(=O)Nc1ccc(Oc3cccnc3C)nc1)CC2
inactive: Potency [1] | Potency [2] | Potency [20] | Potency [6] | Potency [7] | Potency [8] | Potency [9] | outcome [10] | Potency [11] | outcome [12] | Potency [13] | Potency [14] | Potency [15] | Potency [16] | Potency [18] | Potency [19]
active: Potency [5] 12.4 µM

CC[C@@]1(O)C(=O)OCc2c1cc1n(c2=O)Cc2cc3c(CN(C)C)c(O)ccc3nc2-1
active: Potency [1] 0.237 µM | Potency [8] 17.8 µM [fluorescent] | Potency [11] 14.1 µM | Potency [15] 14.1 µM [fluorescent]
inactive: Potency [2] | Potency [4] | Potency [6] | Potency [9] | outcome [10] | outcome [12] | Potency [13] | Potency [14] | Potency [16] | Potency [18]

CC(C)(C)C(=O)OCOC(=O)[C@@H]1N2C(=O)[C@@H](NC(=O)[C@H](N)c3ccccc3)[C@H]2SC1(C)C
inactive: Potency [1] | Potency [2] | Potency [3] | Potency [4] | Potency [5] | fluorescence, relative to Rose Bengal [6] 0.612% [at 18.6 µM] | fluorescence, % of fluorescein control [7] -0.113% [at 18.6 µM] | fluorescence, % of triamterene [8] 0.0033% [at 18.6 µM] | fluorescence, % of fluorescein [10] -0.024% [at 18.6 µM] | fluorescence, % of fluorescent control [11] 0.0397% [at 18.6 µM] | activity change [12] 0.023% [at 18.6 µM] | fluorescence, % of fluorescent control [13] 0.0827% [at 18.6 µM] | fluorescence, % of Rose Bengal [14] -0.0322% [at 18.6 µM] | fluorescence, % of fluorescent control [15] 0.014% [at 18.6 µM] | fluorescence, % of fluorescein control [16] -0.0041% [at 18.6 µM] | fluorescence, % of fluorescent control [17] 0.061% [at 18.6 µM]

CCOc1ccc2nc3cc(N)ccc3c(N)c2c1
active: Potency [1] 11.9 µM | Potency [5] 2.66 µM
inactive: Potency [2] | Potency [3] | Potency [4] | Potency [6] | Potency [7] | Potency [9] | outcome [10] | outcome [12] | Potency [13] | Potency [14] | Potency [16]

CC(=O)S[C@@H]1CC2=CC(=O)CC[C@]2(C)[C@H]2CC[C@@]3(C)[C@@H](CC[C@@]34CCC(=O)O4)[C@H]12
inactive: Potency [2] | Potency [3] | Potency [6] | Potency [7] | Potency [8] | Potency [9] | outcome [10] | Potency [11] | outcome [12] | Potency [13] | Potency [14] | Potency [15] | Potency [16] | Potency [17]
active: Potency [1] 17.2 µM | Potency [19] 5.35 µM
